Source: PubChem BioAssay AID1159580 (chemical genetic matrix, 2015)
Several values for one entry are separate records, joined by “and”; a condition that tells them apart may be missing. Identical values can stand only once. In all, about 5,500 compounds went through this assay and about 2,000 (36%) were called active. Roughly 18% stayed inconclusive and do not appear here. Cut-off read from the data, not from the text of the source: active = normalized growth mostly below about 0.91 (no sharp cut-off); inconclusive = no clear call, values can overlap the other calls; inactive = mostly above about 0.92. The list shows a part of the results.

Experiment: chemical genetic growth profiling, strain panel (AID 1159580);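 note: tested at 20 µM; growth read once vehicle control cultures reached saturation at 30 °C; 1 = growth at the plate median or of vehicle wells; lower values mean less growth of the strain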
Settings: S. cerevisiae deletion strains, growth OD

Measured: normalized growth

Nc1c2c(nc3ccccc13)CCCC2
inactive: locus YAL013W, strain DEP1, hits give low values 1.02 | locus YAL021C, strain ccr4, hits give low values 0.985 | locus YAL026C, strain drs2, hits give low values 0.975 | locus YAL030W, strain snc1, hits give low values 1.01 | locus YAL040C, strain CLN3, hits give low values 1.02 | locus YBL061C, strain skt5, hits give low values 0.984 | locus YBR009C, strain hhf1, hits give low values 0.978 | locus YBR021W, strain FUR4, hits give low values 0.853 | locus YBR023C, strain chs3, hits give low values 0.993 | locus YBR171W, strain sec66, hits give low values 0.959 | locus YBR229C, strain ROT2, hits give low values 1.02 | locus YBR231C, strain swc5, hits give low values 0.981 | locus YBR279W, strain paf1, hits give low values 1 | locus YCL011C, strain gbp2, hits give low values 1 | locus YCL016C, strain dcc1, hits give low values 1.01 | locus YCL029C, strain bik1, hits give low values 1.02 | locus YCL069W, strain vba3, hits give low values 0.989 | locus YCR088W, strain abp1, hits give low values 0.993 | locus YDL005C, strain med2, hits give low values 0.977 | locus YDL035C, strain GPR1, hits give low values 1.01 | locus YDL040C, strain nat1, hits give low values 0.989 | locus YDL074C, strain BRE1, hits give low values 1.01 | locus YDL101C, strain DUN1, hits give low values 1.02 | locus YDL134C, strain PPH21, hits give low values 1 | locus YDL185W, strain tfp1, hits give low values 1.01 | locus YDL192W, strain arf1, hits give low values 1.01 | locus YDR001C, strain nth1, hits give low values 0.983 | locus YDR069C, strain doa4, hits give low values 0.936 | locus YDR101C, strain arx1, hits give low values 1.02 | locus YDR137W, strain rgp1, hits give low values 1.02 | locus YDR150W, strain NUM1, hits give low values 1.02 and 0.999 | locus YDR159W, strain sac3, hits give low values 0.939 | locus YDR162C, strain NBP2, hits give low values 1.02 | locus YDR195W, strain ref2 0.963 | locus YDR297W, strain sur2, hits give low values 0.986 | locus YDR318W, strain mcm21, hits give low values 1.01 | locus YDR334W, strain swr1, hits give low values 0.974 | locus YDR335W, strain msn5, hits give low values 0.992 | locus YDR388W, hits give low values 1 | locus YDR392W, strain spt3, hits give low values 0.939 | locus YDR502C, strain sam2, hits give low values 1.02 | locus YEL003W, strain gim4, hits give low values 0.973 | locus YEL037C, strain rad23, hits give low values 0.978 | locus YEL061C, strain CIN8 (second series), hits give low values 0.983 | locus YEL061C, strain CIN8, hits give low values 1.01 | locus YER002W, strain NOP16, hits give low values 0.997 | locus YER015W, strain faa2, hits give low values 0.987 | locus YER016W, strain bim1, hits give low values 0.994 | locus YER110C, hits give low values 1.02 | locus YER111C, strain swi4, hits give low values 0.988 | locus YER155C, strain BEM2 (second series), hits give low values 0.902 | locus YER155C, strain BEM2, hits give low values 1 | locus YER167W, strain BCK2, hits give low values 1.01 | locus YFR010W, strain ubp6, hits give low values 0.944 | locus YGL078C, strain dbp3, hits give low values 1.02 | locus YGL086W, strain mad1, hits give low values 1.01 | locus YGL167C, strain pmr1, hits give low values 0.978 | locus YGL173C, strain kem1, hits give low values 0.958 | locus YGL227W, strain vid30, hits give low values 0.993 | locus YGL240W, strain doc1, hits give low values 0.946 | locus YGL248W, strain PDE1, hits give low values 1.02 | locus YGL253W, strain hxk2, hits give low values 0.96 | locus YGR078C, strain PAC10, hits give low values 0.992 | locus YGR135W, strain pre9, hits give low values 0.987 | locus YGR229C, strain SMI1, hits give low values 1.02 | locus YGR252W, strain gcn5, hits give low values 0.977 | locus YHR013C, strain ard1, hits give low values 0.867 | locus YHR027C, strain rpn1, hits give low values 0.968 | locus YHR030C, strain SLT2, hits give low values 1.01 and 0.987 | locus YHR079C, strain IRE1 (second series), hits give low values 1.02 | locus YHR079C, strain IRE1, hits give low values 1 | locus YHR094C, strain hxt1, hits give low values 1.02 | locus YHR129C, strain ARP1, hits give low values 1.02 | locus YHR142W, strain chs7, hits give low values 1 | locus YHR200W, strain rpn10, hits give low values 1.01 | locus YIL066C, strain RNR3, hits give low values 1.02 | locus YIL073C, strain SPO22, hits give low values 1.14 | locus YIL125W, strain kgd1, hits give low values 1.02 | locus YIR030C, strain dcg1, hits give low values 1.02 | locus YJL092W, strain hpr5, hits give low values 0.983 | locus YJL095W, strain BCK1 (second series), hits give low values 0.991 | locus YJL095W, strain BCK1, hits give low values 1.01 and 1 | locus YJL115W, strain asf1, hits give low values 0.981 | locus YJL129C, strain trk1, hits give low values 0.997 | locus YJL134W, strain LCB3, hits give low values 1.01 | locus YJL154C, strain vps35, hits give low values 0.974 | locus YJL164C, strain tpk1, hits give low values 1.01 | locus YJL166W, strain qcr8, hits give low values 0.992 | locus YJL168C, strain set2, hits give low values 1.01 | locus YJL187C, strain SWE1 (second series), hits give low values 1.01 | locus YJR043C, strain POL32, hits give low values 1.04 | locus YJR066W, strain TOR1, hits give low values 0.987 | locus YJR075W, strain HOC1, hits give low values 0.976 | locus YKL009W, strain mrt4, hits give low values 1.01
